# Data: the supplement of paper PMC7411054
# How the values were obtained:
# Conditions in all cases: treatment time: 24 h
# A549-ACTB-RAB5A [1] = assay: lowest phenotypically active concentration; higher = less potent
# Outline: (§1)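 Phenotypic activity depended on meeting both a deviation and a reproducibility criterion. The fifteen gene-edited A549, HepG2 and WPMY1 reporter lines were treated at 0.3, 1, 3 or 9 µM for 24 h, four wells each, then imaged live with features normalised to solvent control wells. Deviation required ≥3 of 4 wells past the 95th percentile of control Euclidean distances, and reproducibility a median replicate Pearson correlation above the 95th percentile of non-replicates.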
# A549-CANX-COX4 [2] = assay: as above
# Outline: as §1
# A549-GM130-SQSTM1 [3] = assay: as above
# Outline: as §1
# A549-TP53BP1-CLTA [4] = assay: as above
# Outline: as §1
# A549-TUBA1B-RELA [5] = assay: as above
# Outline: as §1
# A549-ACTB-RAB5A [6] = assay: phenotypically active (imaging signature differs from DMSO and reproducible) at any of 0.3-9 uM (binary (1 = active, 0 = inactive)); higher = active
# Outline: as §1
# A549-CANX-COX4 [7] = assay: as above
# Outline: as §1
# A549-GM130-SQSTM1 [8] = assay: as above
# Outline: as §1
# A549-TP53BP1-CLTA [9] = assay: as above
# Outline: as §1
# A549-TUBA1B-RELA [10] = assay: as above
# Outline: as §1
# HepG2-ACTB-RAB5A = assay: as above
# Outline: as §1
# HepG2-CANX-COX4 = assay: as above
# Outline: as §1
# HepG2-GM130-SQSTM1 = assay: as above
# Outline: as §1
# HepG2-TP53BP1-CLTA = assay: as above
# Outline: as §1
# HepG2-TUBA1B-RELA = assay: as above
# Outline: as §1
# WPMY1-ACTB-RAB5A = assay: as above
# Outline: as §1
# WPMY1-CANX-COX4 = assay: as above
# Outline: as §1
# WPMY1-GM130-SQSTM1 = assay: as above
# Outline: as §1
# WPMY1-TP53BP1-CLTA = assay: as above
# Outline: as §1
# WPMY1-TUBA1B-RELA = assay: as above
# Outline: as §1
Compound,lowest phenotypically active concentration (A549-ACTB-RAB5A [1]) [µM],lowest phenotypically active concentration (A549-CANX-COX4 [2]) [µM],lowest phenotypically active concentration (A549-GM130-SQSTM1 [3]) [µM],lowest phenotypically active concentration (A549-TP53BP1-CLTA [4]) [µM],lowest phenotypically active concentration (A549-TUBA1B-RELA [5]) [µM],phenotypically active (A549-ACTB-RAB5A [6]),phenotypically active (A549-CANX-COX4 [7]),phenotypically active (A549-GM130-SQSTM1 [8]),phenotypically active (A549-TP53BP1-CLTA [9]),phenotypically active (A549-TUBA1B-RELA [10]),phenotypically active (HepG2-ACTB-RAB5A),phenotypically active (HepG2-CANX-COX4),phenotypically active (HepG2-GM130-SQSTM1),phenotypically active (HepG2-TP53BP1-CLTA),phenotypically active (HepG2-TUBA1B-RELA),phenotypically active (WPMY1-ACTB-RAB5A),phenotypically active (WPMY1-CANX-COX4),phenotypically active (WPMY1-GM130-SQSTM1),phenotypically active (WPMY1-TP53BP1-CLTA),phenotypically active (WPMY1-TUBA1B-RELA)
CCCC(=O)O[C@]1(C(=O)COC(C)=O)CC[C@H]2[C@@H]3C[C@H](F)C4=CC(=O)C=C[C@]4(C)[C@@]3(F)[C@@H](O)C[C@@]21C [difluprednate],≤ 0.3,≤ 0.3,≤ 0.3,≤ 0.3,≤ 0.3,1 (active),1 (active),1 (active),1 (active),1 (active),0 (inactive),0 (inactive),0 (inactive),0 (inactive),0 (inactive),0 (inactive),0 (inactive),0 (inactive),0 (inactive),0 (inactive)
CCCCC(=O)N(Cc1ccc(-c2ccccc2-c2nnn[nH]2)cc1)[C@H](C(=O)O)C(C)C [valsartan],–,–,–,–,–,0 (inactive),0 (inactive),0 (inactive),0 (inactive),0 (inactive),0 (inactive),0 (inactive),0 (inactive),0 (inactive),0 (inactive),0 (inactive),0 (inactive),0 (inactive),0 (inactive),0 (inactive)
NS(=O)(=O)Cc1noc2ccccc12 [zonisamide],–,–,–,–,–,0 (inactive),0 (inactive),0 (inactive),0 (inactive),0 (inactive),0 (inactive),0 (inactive),0 (inactive),0 (inactive),0 (inactive),0 (inactive),0 (inactive),0 (inactive),0 (inactive),0 (inactive)
COc1ccc(OC)c(C(O)CNC(=O)CN)c1 (stereo not given) [midodrine],–,–,–,–,–,0 (inactive),0 (inactive),0 (inactive),0 (inactive),0 (inactive),0 (inactive),0 (inactive),0 (inactive),0 (inactive),0 (inactive),0 (inactive),0 (inactive),0 (inactive),0 (inactive),0 (inactive)
C=CC(=O)N1CCC[C@@H](n2nc(-c3cccc(C(=O)Nc4ccc(C(C)C)c(C)c4)c3)c3c(N)ncnc32)C1,3,3,3,3,1,1 (active),1 (active),1 (active),1 (active),1 (active),1 (active),1 (active),1 (active),1 (active),1 (active),1 (active),1 (active),1 (active),1 (active),1 (active)
NCC(=O)Nc1ccc(-n2nc(C(F)(F)F)cc2-c2ccc3c(ccc4ccccc43)c2)cc1,1,1,1,1,1,1 (active),1 (active),1 (active),1 (active),1 (active),1 (active),1 (active),1 (active),1 (active),1 (active),1 (active),1 (active),1 (active),1 (active),1 (active)
CCC1=C[C@@H]2CN(C1)Cc1c([nH]c3ccccc13)[C@@](C(=O)OC)(c1cc3c(cc1OC)N(C)[C@H]1[C@@](O)(C(=O)OC)[C@H](OC(C)=O)[C@]4(CC)C=CCN5CC[C@]31[C@@H]54)C2 [vinorelbine],≤ 0.3,≤ 0.3,≤ 0.3,≤ 0.3,≤ 0.3,1 (active),1 (active),1 (active),1 (active),1 (active),1 (active),1 (active),1 (active),1 (active),1 (active),1 (active),1 (active),1 (active),1 (active),1 (active)
Cc1cc(/N=N/c2ccc(S(=O)(=O)Nc3ccccn3)cc2)c(N)cc1O,9,9,9,9,9,1 (active),1 (active),1 (active),1 (active),1 (active),1 (active),1 (active),1 (active),1 (active),1 (active),1 (active),1 (active),1 (active),1 (active),1 (active)
COc1cc(/C=C/c2ccc(OC)cc2OC)cc(OC)c1,3,1,3,1,3,1 (active),1 (active),1 (active),1 (active),1 (active),1 (active),1 (active),1 (active),1 (active),1 (active),1 (active),1 (active),1 (active),1 (active),1 (active)
Cc1c(NC(=O)OC[C@@H]2COCCN2)cn2ncnc(Nc3ccc4c(cnn4Cc4cccc(F)c4)c3)c12,1,1,1,≤ 0.3,1,1 (active),1 (active),1 (active),1 (active),1 (active),1 (active),1 (active),1 (active),1 (active),1 (active),1 (active),1 (active),1 (active),1 (active),1 (active)
O=C(O)c1ccc(Nc2ncc3c(n2)-c2ccc(Cl)cc2C(c2c(F)cccc2F)=NC3)cc1,≤ 0.3,≤ 0.3,≤ 0.3,≤ 0.3,≤ 0.3,1 (active),1 (active),1 (active),1 (active),1 (active),1 (active),1 (active),1 (active),1 (active),1 (active),1 (active),1 (active),1 (active),1 (active),1 (active)
O=C(CCCCSc1nc(-c2ccc(-c3ccccc3)cc2)cc(=O)[nH]1)NO,≤ 0.3,1,≤ 0.3,≤ 0.3,≤ 0.3,1 (active),1 (active),1 (active),1 (active),1 (active),1 (active),1 (active),1 (active),1 (active),1 (active),1 (active),1 (active),1 (active),1 (active),1 (active)
CCc1cc(-c2n[nH]c(C)c2-c2ccc3c(c2)OCCO3)c(O)cc1O,3,3,3,3,3,1 (active),1 (active),1 (active),1 (active),1 (active),1 (active),1 (active),1 (active),1 (active),1 (active),1 (active),1 (active),1 (active),1 (active),1 (active)
Cc1cc(Nc2nc(N[C@@H](C)c3ncc(F)cn3)ncc2Cl)n[nH]1,3,3,3,3,1,1 (active),1 (active),1 (active),1 (active),1 (active),1 (active),1 (active),1 (active),1 (active),1 (active),1 (active),1 (active),1 (active),1 (active),1 (active)
Nc1nc(S)c2[nH]cnc2n1 [thioguanine],3,9,9,9,9,1 (active),1 (active),1 (active),1 (active),1 (active),1 (active),1 (active),1 (active),1 (active),1 (active),1 (active),1 (active),1 (active),1 (active),1 (active)
CN(C)CCCNc1c2c(=O)n(C)c(=O)nc-2n(C)c2ccccc12,9,9,9,9,9,1 (active),1 (active),1 (active),1 (active),1 (active),1 (active),1 (active),1 (active),1 (active),1 (active),1 (active),1 (active),1 (active),1 (active),1 (active)
CC(=O)c1c(C)c2cnc(Nc3ccc(N4CCNCC4)cn3)nc2n(C2CCCC2)c1=O,≤ 0.3,≤ 0.3,≤ 0.3,≤ 0.3,≤ 0.3,1 (active),1 (active),1 (active),1 (active),1 (active),1 (active),1 (active),1 (active),1 (active),1 (active),1 (active),1 (active),1 (active),1 (active),1 (active)
COc1cccc(-c2cc(F)ccc2[C@H]2Cc3nc(N)nc(C)c3C(=O)N2)n1,≤ 0.3,≤ 0.3,≤ 0.3,≤ 0.3,≤ 0.3,1 (active),1 (active),1 (active),1 (active),1 (active),1 (active),1 (active),1 (active),1 (active),1 (active),1 (active),1 (active),1 (active),1 (active),1 (active)
O=C(CCCCCCC(=O)Nc1cccnc1)NO [Pyroxamide],3,3,3,9,9,1 (active),1 (active),1 (active),1 (active),1 (active),1 (active),1 (active),1 (active),1 (active),1 (active),1 (active),1 (active),1 (active),1 (active),1 (active)
C/C=C1\NC(=O)[C@H]2CSSCCC=C[C@H](CC(=O)N[C@H](C(C)C)C(=O)N2)OC(=O)[C@H](C(C)C)NC1=O,≤ 0.3,≤ 0.3,≤ 0.3,≤ 0.3,≤ 0.3,1 (active),1 (active),1 (active),1 (active),1 (active),1 (active),1 (active),1 (active),1 (active),1 (active),1 (active),1 (active),1 (active),1 (active),1 (active)
COc1cc(N2CCN(C)CC2)ccc1Nc1nccc(-c2cn(C)c3cnccc23)n1,1,9,3,1,1,1 (active),1 (active),1 (active),1 (active),1 (active),1 (active),1 (active),1 (active),1 (active),1 (active),1 (active),1 (active),1 (active),1 (active),1 (active)
